ChEMBL document CHEMBL3988442, “University of Dundee, Small-Polar-MMV Screening Library” (2021)
For some assays here: Results with a measured potency or affinity are listed apart.

Legend:
Parameters in all cases: scale not given: direction of the effect not stated beside the values
[1] = biological target: Protein translocase subunit SecA (Escherichia coli (strain K12)) (UniProt P10408); assay: Assay to Identify E. coli SecA ATPase Inhibitors; format: functional; settings: 30 µM
[2] = biological target: T1, Ubiquitin-activating enzyme e1, putative (Leishmania donovani (strain BPK282A1)) (UniProt E9BSI1); assay: Leishmania donovani Ubiquitin Activating Enzyme (LdE1); format: functional; settings: 30 µM
T1 sequence (whole entry): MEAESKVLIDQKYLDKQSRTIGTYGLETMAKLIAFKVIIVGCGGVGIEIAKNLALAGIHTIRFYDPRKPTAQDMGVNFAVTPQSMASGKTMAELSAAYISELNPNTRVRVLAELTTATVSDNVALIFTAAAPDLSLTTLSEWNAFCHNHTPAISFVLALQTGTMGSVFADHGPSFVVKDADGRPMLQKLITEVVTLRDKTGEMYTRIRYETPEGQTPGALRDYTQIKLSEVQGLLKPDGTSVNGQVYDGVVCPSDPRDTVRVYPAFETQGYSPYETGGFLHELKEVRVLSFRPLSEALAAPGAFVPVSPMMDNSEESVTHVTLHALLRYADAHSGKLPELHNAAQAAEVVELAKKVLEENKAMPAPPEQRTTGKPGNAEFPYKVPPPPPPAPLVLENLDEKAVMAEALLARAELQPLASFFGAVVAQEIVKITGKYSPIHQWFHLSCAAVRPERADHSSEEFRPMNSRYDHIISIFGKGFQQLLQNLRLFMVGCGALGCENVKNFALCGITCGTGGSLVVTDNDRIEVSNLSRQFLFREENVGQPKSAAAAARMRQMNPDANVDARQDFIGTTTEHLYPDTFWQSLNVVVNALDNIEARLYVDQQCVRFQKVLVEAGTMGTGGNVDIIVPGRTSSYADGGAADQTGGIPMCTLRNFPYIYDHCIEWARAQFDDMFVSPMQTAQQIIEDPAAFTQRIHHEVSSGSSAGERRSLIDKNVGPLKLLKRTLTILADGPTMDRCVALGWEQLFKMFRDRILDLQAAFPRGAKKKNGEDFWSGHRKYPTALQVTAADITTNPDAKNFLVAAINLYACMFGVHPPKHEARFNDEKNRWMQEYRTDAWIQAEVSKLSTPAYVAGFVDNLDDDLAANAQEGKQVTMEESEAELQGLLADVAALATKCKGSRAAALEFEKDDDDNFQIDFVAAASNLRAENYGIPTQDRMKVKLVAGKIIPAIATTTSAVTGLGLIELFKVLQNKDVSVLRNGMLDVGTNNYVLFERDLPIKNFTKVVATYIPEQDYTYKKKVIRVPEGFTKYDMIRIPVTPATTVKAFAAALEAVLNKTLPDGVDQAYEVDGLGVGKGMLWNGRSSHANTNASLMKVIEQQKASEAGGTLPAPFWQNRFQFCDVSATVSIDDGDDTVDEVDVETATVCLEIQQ

[3] = biological target: AMP-activated protein kinase, AMPK (Homo sapiens) (UniProt P54646+O43741+P54619+Q9UGJ0+Q9Y478+Q13131+Q9UGI9); assay: AMP-dependent Kinase enzyme assay. An in vitro enzyme assay that detects ADP turnover that is directly proportional to AMPK activity. This uses naive AMPK that is activated during the assay with MK-8722; format: functional; settings: 30 µM
[4] = biological target: Sialic acid-binding Ig-like lectin 9 (Homo sapiens) (UniProt Q9Y336); assay: Hs-Siglec9 ALPHAscreen SOP 20170721; settings: 10 µM
Sequence of Sialic acid-binding Ig-like lectin 9 (Homo sapiens) (Q9Y336 whole entry): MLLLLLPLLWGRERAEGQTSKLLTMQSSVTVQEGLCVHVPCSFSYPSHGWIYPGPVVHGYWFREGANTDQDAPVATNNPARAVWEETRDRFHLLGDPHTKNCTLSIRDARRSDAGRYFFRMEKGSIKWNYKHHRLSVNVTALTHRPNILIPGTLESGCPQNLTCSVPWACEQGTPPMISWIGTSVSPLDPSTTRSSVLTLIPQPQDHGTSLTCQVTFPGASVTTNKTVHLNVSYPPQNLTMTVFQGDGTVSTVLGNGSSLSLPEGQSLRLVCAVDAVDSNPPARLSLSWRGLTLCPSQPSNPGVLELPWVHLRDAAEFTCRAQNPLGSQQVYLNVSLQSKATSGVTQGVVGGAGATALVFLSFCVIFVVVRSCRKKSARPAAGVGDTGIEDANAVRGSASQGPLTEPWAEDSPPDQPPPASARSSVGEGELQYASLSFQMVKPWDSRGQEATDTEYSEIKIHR

[5] = system: Trypanosoma cruzi; assay: Trypanosoma cruzi phosphomannomutase and mannose-1-phosphate guanylyltransferase assay; format: functional; settings: 10 µM
[6] = biological target: T2, Arginase-2, mitochondrial (Homo sapiens) (UniProt P78540); assay: in vitro enzyme assay to detect the production of urea directly proportional to the activity of Arginase II; format: functional; settings: 33.3 µM; note: in the data most compounds retested in dose-response had high values
T2 sequence (whole entry): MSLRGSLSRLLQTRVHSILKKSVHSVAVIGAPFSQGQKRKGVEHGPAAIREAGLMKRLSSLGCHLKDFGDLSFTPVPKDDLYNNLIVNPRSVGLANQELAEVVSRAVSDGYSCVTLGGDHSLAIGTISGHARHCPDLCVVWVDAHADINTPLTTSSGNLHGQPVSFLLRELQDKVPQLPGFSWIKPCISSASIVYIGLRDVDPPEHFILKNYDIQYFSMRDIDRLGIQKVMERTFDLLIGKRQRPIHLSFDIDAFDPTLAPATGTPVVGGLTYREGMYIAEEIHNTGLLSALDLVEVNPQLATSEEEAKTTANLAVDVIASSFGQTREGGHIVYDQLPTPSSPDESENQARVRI

[7] = biological target: T3, Proteasome subunit beta (Trypanosoma cruzi) (UniProt O96673); assay: Trypanosoma cruzi proteasome chymotrypsin-like activity (TcProtChymo) assay.; note: in the data most compounds retested in dose-response had high values; format: functional; settings: 9.37 µM
T3 sequence (whole entry): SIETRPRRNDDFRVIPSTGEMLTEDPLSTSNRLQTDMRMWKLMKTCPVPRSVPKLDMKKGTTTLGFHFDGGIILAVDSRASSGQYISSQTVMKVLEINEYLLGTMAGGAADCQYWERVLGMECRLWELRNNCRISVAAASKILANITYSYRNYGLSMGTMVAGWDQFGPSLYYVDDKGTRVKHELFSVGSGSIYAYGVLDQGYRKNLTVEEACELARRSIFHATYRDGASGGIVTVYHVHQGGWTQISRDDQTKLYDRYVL

[8] = organism: Homo sapiens; assay: To identify inhibition of the IFN signalling (Jak-Stat) pathway via expression of an eGFP reporter gene under the control of an IFN-stimulated response element (ISRE) containing MxA promoter.; format: functional; settings: 30 µM
[9] = biological target: T4, Tyrosyl-tRNA synthetase, putative (Trypanosoma cruzi (strain CL Brener)) (UniProt Q4DSP6); assay: Trypanosoma cruzi tyrosyl tRNA synthetase (TcYRS) _High Tyrosine SOP; format: functional; settings: 30 µM; note: in the data most compounds retested in dose-response had high values
T4 sequence (whole entry): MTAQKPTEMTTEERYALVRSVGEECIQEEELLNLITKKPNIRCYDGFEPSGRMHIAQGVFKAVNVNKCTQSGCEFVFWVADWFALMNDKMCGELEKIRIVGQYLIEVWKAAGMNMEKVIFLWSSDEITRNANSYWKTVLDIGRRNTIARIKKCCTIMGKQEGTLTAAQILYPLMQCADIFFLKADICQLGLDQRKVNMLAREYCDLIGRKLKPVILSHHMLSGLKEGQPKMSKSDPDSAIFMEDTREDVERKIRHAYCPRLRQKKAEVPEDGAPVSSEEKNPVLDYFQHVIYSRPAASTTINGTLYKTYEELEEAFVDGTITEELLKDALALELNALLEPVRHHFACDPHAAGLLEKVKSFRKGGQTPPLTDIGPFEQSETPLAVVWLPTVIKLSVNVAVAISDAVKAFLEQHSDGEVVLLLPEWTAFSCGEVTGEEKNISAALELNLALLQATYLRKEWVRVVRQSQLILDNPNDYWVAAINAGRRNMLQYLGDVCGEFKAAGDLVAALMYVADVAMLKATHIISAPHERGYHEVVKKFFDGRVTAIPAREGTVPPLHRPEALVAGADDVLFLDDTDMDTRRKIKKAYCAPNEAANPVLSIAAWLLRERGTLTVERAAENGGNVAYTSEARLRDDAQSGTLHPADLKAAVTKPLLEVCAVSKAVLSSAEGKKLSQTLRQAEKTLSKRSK

[10] = biological target: T4, Tyrosyl-tRNA synthetase, putative (Trypanosoma cruzi (strain CL Brener)); assay: Trypanosoma cruzi tyrosyl tRNA synthetase (TcYRS) SOP; format: functional; settings: 30 µM
[11] = biological target: Chromo domain-containing protein 1 (Saccharomyces cerevisiae (strain ATCC 204508 / S288c) (Baker's yeast)) (UniProt P32657); assay: ScCHD-1 Enzyme Inhibition Assay; format: functional; settings: 30 µM; note: in the data most compounds retested in dose-response had high values
Sequence of Chromo domain-containing protein 1 (Saccharomyces cerevisiae (strain ATCC 204508 / S288c) (Baker's yeast)) (P32657 whole entry, the tested form may be a part): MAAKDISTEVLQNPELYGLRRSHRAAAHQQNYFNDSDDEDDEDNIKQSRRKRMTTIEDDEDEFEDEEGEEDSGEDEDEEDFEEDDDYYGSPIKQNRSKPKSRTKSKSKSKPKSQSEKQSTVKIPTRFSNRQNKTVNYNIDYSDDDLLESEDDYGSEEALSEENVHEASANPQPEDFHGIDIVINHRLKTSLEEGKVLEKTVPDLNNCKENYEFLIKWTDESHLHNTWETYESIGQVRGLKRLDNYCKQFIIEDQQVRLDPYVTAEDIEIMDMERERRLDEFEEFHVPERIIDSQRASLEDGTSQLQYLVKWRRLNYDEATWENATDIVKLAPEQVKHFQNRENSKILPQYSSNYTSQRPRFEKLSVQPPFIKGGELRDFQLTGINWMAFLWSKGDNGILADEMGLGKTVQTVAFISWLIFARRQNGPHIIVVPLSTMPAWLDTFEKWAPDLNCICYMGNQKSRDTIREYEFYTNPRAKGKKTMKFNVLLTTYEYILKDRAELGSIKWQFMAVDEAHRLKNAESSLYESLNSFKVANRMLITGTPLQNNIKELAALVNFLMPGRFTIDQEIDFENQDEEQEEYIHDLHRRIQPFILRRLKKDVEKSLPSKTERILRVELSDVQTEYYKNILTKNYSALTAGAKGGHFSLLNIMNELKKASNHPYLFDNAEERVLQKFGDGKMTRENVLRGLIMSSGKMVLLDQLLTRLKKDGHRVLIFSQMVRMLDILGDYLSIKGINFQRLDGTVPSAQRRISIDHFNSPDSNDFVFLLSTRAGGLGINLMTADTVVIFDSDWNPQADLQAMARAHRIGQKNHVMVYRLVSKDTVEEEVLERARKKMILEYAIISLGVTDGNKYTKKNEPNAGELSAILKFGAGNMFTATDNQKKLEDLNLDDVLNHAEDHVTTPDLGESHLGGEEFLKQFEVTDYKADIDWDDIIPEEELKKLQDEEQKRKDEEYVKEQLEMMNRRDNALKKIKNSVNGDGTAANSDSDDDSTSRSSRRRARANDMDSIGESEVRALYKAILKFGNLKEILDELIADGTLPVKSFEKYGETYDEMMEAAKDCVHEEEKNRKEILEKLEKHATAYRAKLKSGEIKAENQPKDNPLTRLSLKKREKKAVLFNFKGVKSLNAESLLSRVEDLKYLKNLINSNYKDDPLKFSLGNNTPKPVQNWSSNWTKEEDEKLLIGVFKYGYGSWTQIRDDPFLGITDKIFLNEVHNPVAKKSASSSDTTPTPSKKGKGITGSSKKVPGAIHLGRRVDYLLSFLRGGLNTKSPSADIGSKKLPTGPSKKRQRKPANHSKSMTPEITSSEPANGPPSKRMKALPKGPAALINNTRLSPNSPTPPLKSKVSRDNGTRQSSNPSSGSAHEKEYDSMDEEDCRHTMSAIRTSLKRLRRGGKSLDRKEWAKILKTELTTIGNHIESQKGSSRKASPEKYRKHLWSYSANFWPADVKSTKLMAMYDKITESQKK

Sequence of Protein translocase subunit SecA (Escherichia coli (strain K12)) (P10408 whole entry): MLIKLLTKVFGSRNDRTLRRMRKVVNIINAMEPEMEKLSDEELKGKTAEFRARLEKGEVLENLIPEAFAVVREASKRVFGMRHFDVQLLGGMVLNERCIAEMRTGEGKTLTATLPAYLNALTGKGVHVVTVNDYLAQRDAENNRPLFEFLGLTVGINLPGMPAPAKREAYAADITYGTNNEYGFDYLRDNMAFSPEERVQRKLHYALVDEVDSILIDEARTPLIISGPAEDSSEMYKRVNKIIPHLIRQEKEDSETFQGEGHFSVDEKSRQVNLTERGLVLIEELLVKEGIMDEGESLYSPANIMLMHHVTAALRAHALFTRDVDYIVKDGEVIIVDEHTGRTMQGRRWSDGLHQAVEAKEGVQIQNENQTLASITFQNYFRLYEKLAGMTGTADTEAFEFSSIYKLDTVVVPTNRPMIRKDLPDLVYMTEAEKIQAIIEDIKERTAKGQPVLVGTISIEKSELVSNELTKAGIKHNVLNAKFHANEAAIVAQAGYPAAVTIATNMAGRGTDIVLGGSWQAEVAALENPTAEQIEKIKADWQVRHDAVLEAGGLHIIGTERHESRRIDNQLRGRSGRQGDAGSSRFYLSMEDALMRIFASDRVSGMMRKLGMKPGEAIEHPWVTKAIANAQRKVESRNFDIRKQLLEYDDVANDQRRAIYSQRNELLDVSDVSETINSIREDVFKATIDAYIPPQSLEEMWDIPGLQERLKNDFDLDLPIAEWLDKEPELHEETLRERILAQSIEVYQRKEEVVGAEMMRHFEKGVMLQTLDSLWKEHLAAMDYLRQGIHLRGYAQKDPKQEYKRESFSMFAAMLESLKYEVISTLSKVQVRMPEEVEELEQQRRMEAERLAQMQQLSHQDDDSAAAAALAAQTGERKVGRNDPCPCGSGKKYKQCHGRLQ

| Compound | Percent Effect [1] [%] | Percent Effect [2] [%] | Percent Effect [3] [%] | Percent Effect [4] [%] | Percent Effect [5] [%] | Percent Effect [6] [%] | Percent Effect [7] [%] | Percent Effect [8] [%] | Percent Effect [9] [%] | Percent Effect [10] [%] | Percent Effect [11] [%] |
| --- | --- | --- | --- | --- | --- | --- | --- | --- | --- | --- | --- |
| Cc1ccc(CCC(=O)N(C)CCN2CCOCC2)c(C)c1 | -0.772 | -5.26 | 4.45 | 4.55 | -0.487 | -7.1 | 17 | -17.1 | 6.38 | 5.2 | 4.92 |
| CC(C)c1nc2n(n1)CC(NCc1nnc(C(C)C)o1)CC2 (configuration not stated) | -2.44 | 13.5 | 139 | 8.12 | 7.08 | -4.81 | 5.41 | 10.9 | 6.4 | 18.5 | -8.46 |
| O=C(N1CCCC1)N1Cc2nccn2CC(CN2CCCC2)C1 (configuration not stated) | 0.719 | 5.41 | 7.93 | -1.18 | -5.77 | -0.955 | 25.8 | -2.41 | -1.08 | 10.3 | -2.63 |
| O=C(NCCN1CCCCC1)c1nc(-c2ccc3cc[nH]c3c2)no1 | -1.02 | 25.3 | -7.25 | 3.61 | 4.71 | -4.75 | 20.5 | -13.4 | 4.23 | 12.8 | -6.27 |
| CCOc1ccc(CC(CNC(=O)c2occc2C)C(N)=O)cc1 (configuration not stated) | -5.57 | 10.4 | -18.6 | -5.56 | -3.23 | 1.47 | 3.64 | 9.64 | 7.62 | 11.8 | -12.3 |
| Cc1c(C(=O)N2CCCC2c2cnn(C)c2)nnn1-c1ccccc1 (configuration not stated) | -5.12 | 13.5 | -11.2 | 15.4 | 4.55 | -3.14 | 9.87 | 8.27 | 0.99 | 13.4 | -7.97 |
| Cc1nc(CN2C(=O)CC[C@H]3[C@@H]2CCN3C(=O)c2ccsc2)cs1 | 2.29 | 10.8 | 2.71 | -8.13 | 4.2 | -1.59 | 28 | -19.9 | 5.41 | 15.4 | -0.758 |
| CCc1csc(C2CCCN(C(=O)c3ccc(OC)nn3)C2)n1 (configuration not stated) | -6.61 | 7.79 | -35.3 | 12.8 | 0.187 | -0.356 | 4.73 | 14.5 | 7.77 | 14.6 | -7.71 |
| CN(C)S(=O)(=O)c1ccc(CN2CCCC2c2ccccc2)o1 (configuration not stated) | -4.81 | -7.89 | 2.57 | -3.79 | 9.06 | 2.88 | 5.33 | 15.1 | 6.4 | 23.5 | -6.96 |
| Cc1cncc(C(=O)N2CCCC(C(=O)CCc3ccccc3)C2)c1 (configuration not stated) | 3.06 | 2.74 | 1.42 | 1.76 | -5.88 | 4.54 | 19.2 | 14.7 | 4.3 | 15 | -12.2 |
| O=C(Nc1nccs1)N(CCO)Cc1ccsc1 | -1.95 | 13.2 | -2.9 | -1.76 | 5.08 | -2.3 | 11.5 | -0.668 | 8.33 | 29.3 | -13.6 |
| Cc1cc(NC(=O)CN(C)C2CCCN(c3cccnn3)C2)n(C)n1 (configuration not stated) | -4.44 | 7.89 | -28.4 | 2.85 | 12.2 | -1.8 | 10.6 | -5.3 | 4.43 | 13.6 | 6.51 |
| O=C(Nc1cccc(OCc2ccc(F)cc2)c1)C1COCCO1 (configuration not stated) | -4.66 | -8 | 0.674 | -3.67 | -1.27 | 1.04 | 14.3 | 5.69 | -8.2 | -3.7 | -0.73 |
| COc1ccc(CNC(=O)N(Cc2ccc(F)cc2F)C2CC2)cn1 | -6.72 | 15.2 | -2.76 | 9.29 | 5.95 | -0.76 | 0.737 | 8.63 | 3.45 | 21.5 | -7.42 |
| c1cnc(N2CCC3(CCN(Cc4ccncc4)CC3)CC2)nc1 | -0.982 | 0 | 7.11 | 7.41 | -2.25 | -4.14 | 13.1 | -0.931 | 1.08 | 5.13 | 13 |
| Cc1nc(C)n(C2CCCN(C(=O)c3csnn3)C2)n1 (configuration not stated) | -2.6 | 21.6 | -13 | -1.58 | -2.92 | -7.21 | 16.2 | 15.5 | 4.43 | 18.5 | -4.56 |
| CC(C(=O)N1CCN(c2cnccn2)CC1)n1cncn1 (configuration not stated) | -0.0716 | 1.27 | 4.88 | 1.64 | -4 | 7.53 | 8.23 | 11.1 | 3.12 | 10.1 | -8.39 |
| CCc1ncc2c(n1)CN(Cc1nc(-c3ccsc3)oc1C)CC2 | -6.04 | -18.4 | -33 | 12.2 | -1.77 | -0.719 | 9.73 | -1.35 | 19.2 | 16.1 | 2.49 |
| Cc1ccc(NC2CCN(C(=O)CCNS(C)(=O)=O)CC2)nn1 | -4.31 | -2.7 | -5.25 | 9 | -0.279 | -5.36 | -5.21 | 2.45 | 1.98 | 6.1 | 7.54 |
| CCOC(=O)CCCNC(=O)CN1CCN(c2ncccn2)CC1 | -2.22 | 7.79 | -1.07 | 5.04 | -3.64 | -112 | 17.5 | 2.75 | 5.38 | 8.64 | -0.631 |
| Fc1ccc(CN2CC[C@H]3O[C@@H](COCC4CCOCC4)CC[C@H]32)cc1 | -5.06 | 5.33 | 10.6 | -6.01 | -7.48 | -0.233 | 3.08 | 17.6 | -1.06 | -1.28 | -7.73 |
| COCCc1noc(CNC2CCc3nc(C(C)C)nn3C2)n1 (configuration not stated) | -1.47 | 2.6 | 8.06 | -4.34 | -1.27 | -2.74 | 6.39 | 17.2 | 0.952 | 0 | -13.7 |
